Results filed as inconclusive are left out. Activity calls are given as the source filed them. Unless noted, calls come from the whole dose curve; as a rule, active = well fitted curve in the direction sought with a large enough effect; inconclusive = small, poorly fitted or top-dose-only effect, or another doubt; inactive = no such curve, though single readings can be large; an effect the other way counts as inactive or inconclusive.
Legend:
[1] = biological target: Lysosomal acid glucosylceramidase (Homo sapiens) (UniProt P04062); experiment: Glucocerebrosidase-p2 (AID 348; in the data active = potency below about 10 µM; note: potency is the fitted concentration of half-maximal effect); conditions: purified GBA, blue fluorogenic substrate, 40 min
Procedure, shortened: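 Normal human glucocerebrosidase (0.2 nM) with blue fluorogenic substrate (80 uM final) in citrate/phosphate pH 5.9 with 10mM sodium taurocholate, 0.01% tween-20; 40 min RT, NaOH/glycine stop; fluorescence Ex 365/Em 440; AC50 from a titration from 0.6 nM upwards.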

[2] = AP1 Signaling Pathway (AID 357; active = well fitted curve in either direction with a large enough effect, not every such curve was filed as active; note: % is set by controls: 0 for no effect and ±100 for the full control effect); conditions: ME-180 AP-1-bla reporter, EGF-induced, beta-lactamase ratio, 5 h; at 7.69 µM (top of the series) unless noted
Procedure, shortened: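 ME-180 cells with beta-lactamase reporter under AP-1 response element, stimulated with EC50 EGF; compounds tested in titration series, 5 h at 37 °C. CCF4 substrate added 2.5 h at room temperature; 460/530 nm emission ratio gave %activity and AC50.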

[3] = biological target: Cytochrome P450 1A2 (Homo sapiens) (UniProt P05177); experiment: p450-cyp1a2 (AID 410; calls by dose curve; note: potency is the fitted concentration of half-maximal effect;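 for activity change, negative = inhibition: -100% = full effect of reference inhibitor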)
Procedure, shortened: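 O-Demethylation of luciferin 6' methyl ether by human CYP1A2 is monitored as luciferase luminescence. Substrate sits at Km (100uM); enzyme is 20nM. Values are scaled to 57 uM furafylline as maximal inhibition.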

[4] = Stat Signaling Pathway (AID 446; active = well fitted curve in either direction with a large enough effect, not every such curve was filed as active;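 note: ME-180 cervical cancer cells given 40 pM IL-6 alongside compound; SIE-controlled beta-lactamase reporter measured as 460/530 nm FRET emission ratio; % is set by controls: 0 for no effect and ±100 for the full control effect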); conditions: ME-180 SIE beta-lactamase reporter, IL-6 stimulated, 5 h; at 7.69 µM (top of the series) unless noted
Procedure, shortened: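 FRET read-out (405 nm excitation, 460/530 nm emission) of a beta-lactamase reporter under a STAT-inducible element in ME-180 cervical carcinoma cells. Cells with compound receive 40 pM IL-6 for 5 h. Values are normalised to AC90 stimulation and AC90 JAK-inhibitor controls.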

[5] = biological target: Glucocorticoid receptor (Homo sapiens) (UniProt P04150); experiment: GR-EFC Redistribution (AID 451; calls by dose curve; note: potency is the fitted concentration of half-maximal effect); conditions: CHO-K1 GR-EFC translocation, beta-gal luminescence, 2 h
Procedure, shortened: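 CHO-K1 cells expressing nuclear EA and GR-ED fragments of b-gal; compounds titrated up to 46 uM final, 2 h at 37 C. GR nuclear translocation read as complemented b-gal luminescence after 1 h RT detection.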

[6] = biological target: Mitogen-activated protein kinase 10 (Mus musculus) (UniProt Q61831); experiment: JNK3 AlphaScreen Assay (AID 530; active = well fitted curve in either direction with a large enough effect, not every such curve was filed as active;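 note: kinase came from lysate of stimulated human HepG2 cells; signal reports phosphorylation of biotinylated GST-cJun 1-79 at Ser73 with 10 µM ATP; % is set by controls: 0 for no effect and ±100 for the full control effect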)
Procedure, shortened: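 Activity was read by AlphaScreen after JNK3-containing HepG2 lysate (cytokine pre-activated) phosphorylated biotinylated GST-cJun with 10 uM ATP at room temperature. Phospho-Ser73 cJun antibody with Protein-A acceptor beads provided detection.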

[7] = biological target: 3',5'-cyclic-AMP phosphodiesterase 4B (Homo sapiens) (UniProt Q07343); experiment: qHTS Assay for Inhibitors of PDE-IV (AID 607; active = well fitted activation curve with a large enough effect in the main read-out, with a control signal flat, not every such curve was filed as active; note: % of control where 0% means no effect)
Procedure, shortened: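 Cell-based read-out of cAMP via a modified cyclic nucleotide-gated channel and membrane potential dye (535/590 nm) in HEK293 cells expressing PDE4 endogenously. Compounds tested up to 22.9 uM final; 100 uM RO 20-1724 reference.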

[8] = biological target: Cytochrome P450 2C9 (Homo sapiens) (UniProt P11712); experiment: qHTS Assay for Inhibitors and Substrates of Cytochrome P450 2C9 (AID 883); note: % is set by controls: 0 for no effect and ±100 for the full control effect; nearly all actives have a fitted effect of over 60% in size
Procedure, shortened: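 10nM CYP2C9 + 100uM Luciferin-H (=KM), 25mM KPO4; cpd 10 min 37C; NADPH regen, 60 min 37C; stop/detect with P450 Glo-Buffer 20 min; luminescence. Norm. to 57uM sulphaphenazole as full inhibition.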

[9] = biological target: Cytochrome P450 3A4 (Homo sapiens) (UniProt P08684); experiment: qHTS Assay for Activators of Cytochrome P450 3A4 (AID 885); note: nearly all actives have a fitted effect of over 65% in size; note: potency is the fitted concentration of half-maximal effect
Procedure, shortened: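 Luminescent readout of luciferin formed from 25 uM Luciferin-PPXE (KM level) by 20 nM CYP3A4 in 200 mM KPO4, with 60 min NADPH-driven reaction at room temperature after 10 min compound exposure. Ketoconazole (57 uM) defined 100% inhibition.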

[10] = biological target: Cytochrome P450 2D6 (Homo sapiens) (UniProt P10635); experiment: qHTS Assay for Inhibitors and Substrates of Cytochrome P450 2D6 (AID 891); note: nearly all actives have a fitted effect of over 60% in size; note: potency is the fitted concentration of half-maximal effect
Procedure, shortened: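 Luminescent read-out of luciferin formed by 5 nM human CYP2D6 demethylating 30 uM Luciferin-ME EGE (Km level) over 60 min at room temperature after NADPH regeneration addition. Data normalized to full inhibition by 1.43 uM quinidine.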

[11] = biological target: Cytochrome P450 2C19 (Homo sapiens) (UniProt P33261); experiment: qHTS Assay for Inhibitors and Substrates of Cytochrome P450 2C19 (AID 899); note: nearly all actives have a fitted effect of over 60% in size; note: potency is the fitted concentration of half-maximal effect
Procedure, shortened: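 Luminescent read-out of luciferin formed from Luciferin-H EGE (10uM, equal to KM). Enzyme 5nM in 50mM KPO4; compound added, 10 min at 37C, then NADPH regenerating system for 60 min at 37C. Full inhibition defined by 57uM ketoconazole.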

[12] = qHTS Assay for Lipid Storage Modulators (AID 1519; calls by dose curve); conditions: Drosophila S3 cells, BODIPY lipid droplet/cell ratio, laser cytometry, cells loaded with oleic acid; for activity change, negative = inhibition: at 57.5 µM (top of the series)
Procedure, shortened: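 Cells seeded at 5,000 per well were treated with compounds over a concentration series and loaded with oleic acid (400 uM, as added). Lipid droplet fluorescence (488 nm excitation, 500-530 nm channel) was read by laser-scanning cytometry and normalized to 20 uM Triacsin C.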

[13] = NFAT Signaling Pathway (AID 444; active = well fitted curve in either direction with a large enough effect, not every such curve was filed as active;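 note: carbachol stimulus at about its EC50 of 1 µM final; % is set by controls: 0 for no effect and ±100 for the full control effect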); conditions: Jurkat NFAT-bla M1, carbachol, beta-lactamase ratio, 5 h; at 7.69 µM (top of the series) unless noted
Procedure, shortened: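 Jurkat cells with NFAT-driven β-lactamase reporter and co-expressed M1 receptor, stimulated with carbachol (final 1 uM, ~EC50), compound titration, 5 h at 37 °C. CCF4 loaded 1 h at RT; 460/530 nm ratio gave %activity and AC50.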

[14] = biological target: Cytochrome P450 3A4 (Homo sapiens) (UniProt P08684); experiment: qHTS Assay for Inhibitors and Substrates of Cytochrome P450 3A4 (AID 884); note: nearly all actives have a fitted effect of over 50% in size; note: potency is the fitted concentration of half-maximal effect
Procedure, shortened: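 Luminescent readout of luciferin produced by CYP3A4 (20 nM) dealkylation of Luciferin-PPXE, 25 uM (its KM). NADPH-driven reaction ran 60 min at RT after 10 min compound preincubation; data scaled to 57 uM ketoconazole as 100% inhibition.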

[15] = Confirmation and Secondary Assay for Modulators of Hemoglobin Beta Chain Splicing at IVS2 654 locus (AID 910);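 note: HeLa cells stably carrying EGFP split by mutant beta-globin IVS2-654 intron; % of control where 0% means no effect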
Procedure, shortened: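 HeLa cells stably expressing EGFP interrupted by β-globin IVS2-654 intron, seeded overnight in Opti-MEM/2% FCS, then treated 2 days at 37 °C. Restored splicing read as total peak GFP intensity per well by laser scanning cytometry (488 nm excitation, 500–520 nm emission); 500 nM antisense PNA as control.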

[16] = Confirmation and Secondary Assay for Modulators of Hemoglobin Beta Chain Splicing at IVS2 705 locus (AID 930);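 note: HeLa cells stably expressing the EGFP-705 splicing reporter; GFP fluorescence per well restored by corrected splicing of the IVS2-705 intron in EGFP; % of control where 0% means no effect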
Procedure, shortened: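 Splice-correction reporter: EGFP cDNA split by beta-globin intron 2 bearing the 705 mutation, stably in HeLa. Compound incubation 2 days, 37C; fluorescent objects 5-250 µm summed per well.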

[17] = biological target: Ubiquitin carboxyl-terminal hydrolase 1 (Homo sapiens) (UniProt O94782); experiment: Inhibitors of USP1/UAF1: Pilot qHTS (AID 504865); note: potency is the fitted concentration of half-maximal effect; nearly all actives have a fitted effect of over 35% in size
Procedure, shortened: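 In 50mM HEPES pH 7.8 containing 0.5mM EDTA, 1mM TCEP, 0.1 mg/ml BSA and 0.01% Tween-20, 1nM USP1/UAF1 is exposed to compound for 15 min, then Ub-Rho (150nM final) is added and fluorescence is read over time.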

[18] = biological target: Glucocorticoid receptor (Homo sapiens) (UniProt P04150); experiment: GR-GFP Redistribution (AID 450;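 active = compounds whose dose series gives a full or clear partial fitted curve of increased nuclear translocation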; note: potency is the fitted concentration of half-maximal effect); conditions: U2OS GR-GFP nuclear translocation, laser cytometry, 2 h
[19] = qHTS Assay for Identification of Small Molecule Agonists for Hypoxia Response Element Signaling Pathway (AID 914; active = well fitted activation curve with a large enough effect in the signal ratio, with a control signal flat, not every such curve was filed as active; the % refers to the signal ratio; note: % of control where 0% means no effect); conditions: ME-180 (cervical carcinoma) HRE-bla reporter, beta-lactamase ratio, CoCl2, 17 h; activation: stronger effect = higher value
Procedure, shortened: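 Cells were plated overnight, pin-dosed with compound in a titration series, co-stimulated with EC50 CoCl2 and incubated 17 hours at 37 degrees Celsius. CCF4 substrate was then loaded, and AC50 values came from the 460nm/530nm ratio.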

[20] = measured here: cell count channel max response
[21] = measured here: lipid channel max response

Cytochrome P450 1A2 (Homo sapiens), sequence (P05177 whole entry, looked up): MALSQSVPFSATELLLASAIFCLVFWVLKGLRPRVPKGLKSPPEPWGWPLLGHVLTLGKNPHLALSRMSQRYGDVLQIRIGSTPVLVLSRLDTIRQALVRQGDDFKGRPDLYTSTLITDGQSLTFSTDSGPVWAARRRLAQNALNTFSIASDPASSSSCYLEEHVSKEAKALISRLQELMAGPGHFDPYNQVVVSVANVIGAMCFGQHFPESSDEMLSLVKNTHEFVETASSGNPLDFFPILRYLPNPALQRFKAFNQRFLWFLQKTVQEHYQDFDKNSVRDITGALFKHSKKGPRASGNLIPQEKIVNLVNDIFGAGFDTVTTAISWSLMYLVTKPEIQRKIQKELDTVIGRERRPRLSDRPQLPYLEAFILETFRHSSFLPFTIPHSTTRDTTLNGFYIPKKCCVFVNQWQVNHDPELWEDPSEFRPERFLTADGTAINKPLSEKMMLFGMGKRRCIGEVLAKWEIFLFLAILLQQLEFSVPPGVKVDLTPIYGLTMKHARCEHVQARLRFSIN
3',5'-cyclic-AMP phosphodiesterase 4B (Homo sapiens), sequence (Q07343 whole entry, looked up): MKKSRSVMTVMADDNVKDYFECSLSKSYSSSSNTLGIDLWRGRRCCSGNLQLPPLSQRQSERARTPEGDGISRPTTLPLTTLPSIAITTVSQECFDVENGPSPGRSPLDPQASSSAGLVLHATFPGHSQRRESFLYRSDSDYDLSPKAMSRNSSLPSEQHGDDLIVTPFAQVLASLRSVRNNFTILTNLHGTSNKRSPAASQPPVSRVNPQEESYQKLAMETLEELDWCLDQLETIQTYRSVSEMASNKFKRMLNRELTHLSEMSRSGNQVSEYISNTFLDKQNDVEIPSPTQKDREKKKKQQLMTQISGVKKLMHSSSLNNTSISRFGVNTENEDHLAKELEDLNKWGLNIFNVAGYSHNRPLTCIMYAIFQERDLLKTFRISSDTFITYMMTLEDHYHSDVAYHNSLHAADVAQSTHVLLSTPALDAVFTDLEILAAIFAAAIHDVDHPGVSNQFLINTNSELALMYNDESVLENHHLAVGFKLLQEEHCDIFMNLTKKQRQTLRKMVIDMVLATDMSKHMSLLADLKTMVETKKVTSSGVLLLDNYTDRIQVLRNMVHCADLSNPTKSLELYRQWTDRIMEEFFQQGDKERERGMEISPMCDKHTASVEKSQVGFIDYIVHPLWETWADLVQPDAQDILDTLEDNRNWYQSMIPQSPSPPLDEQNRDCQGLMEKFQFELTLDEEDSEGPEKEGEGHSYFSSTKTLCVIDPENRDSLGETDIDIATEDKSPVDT
Lysosomal acid glucosylceramidase (Homo sapiens), sequence (P04062 whole entry, looked up): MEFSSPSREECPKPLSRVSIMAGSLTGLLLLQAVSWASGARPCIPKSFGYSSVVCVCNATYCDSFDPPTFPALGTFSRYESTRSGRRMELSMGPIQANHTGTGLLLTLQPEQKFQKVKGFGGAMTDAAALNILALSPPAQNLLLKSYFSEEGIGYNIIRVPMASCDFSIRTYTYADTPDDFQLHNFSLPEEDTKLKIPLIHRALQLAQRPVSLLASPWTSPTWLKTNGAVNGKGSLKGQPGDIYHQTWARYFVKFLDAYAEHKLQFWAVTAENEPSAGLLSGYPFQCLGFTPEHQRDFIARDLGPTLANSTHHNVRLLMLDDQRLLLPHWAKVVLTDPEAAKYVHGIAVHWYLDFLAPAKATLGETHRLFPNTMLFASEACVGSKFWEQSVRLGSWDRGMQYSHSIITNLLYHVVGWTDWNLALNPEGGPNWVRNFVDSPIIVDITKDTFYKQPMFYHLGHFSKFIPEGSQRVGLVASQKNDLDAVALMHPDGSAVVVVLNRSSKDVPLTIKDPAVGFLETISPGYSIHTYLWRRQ
Cytochrome P450 3A4 (Homo sapiens), sequence (P08684 whole entry, looked up): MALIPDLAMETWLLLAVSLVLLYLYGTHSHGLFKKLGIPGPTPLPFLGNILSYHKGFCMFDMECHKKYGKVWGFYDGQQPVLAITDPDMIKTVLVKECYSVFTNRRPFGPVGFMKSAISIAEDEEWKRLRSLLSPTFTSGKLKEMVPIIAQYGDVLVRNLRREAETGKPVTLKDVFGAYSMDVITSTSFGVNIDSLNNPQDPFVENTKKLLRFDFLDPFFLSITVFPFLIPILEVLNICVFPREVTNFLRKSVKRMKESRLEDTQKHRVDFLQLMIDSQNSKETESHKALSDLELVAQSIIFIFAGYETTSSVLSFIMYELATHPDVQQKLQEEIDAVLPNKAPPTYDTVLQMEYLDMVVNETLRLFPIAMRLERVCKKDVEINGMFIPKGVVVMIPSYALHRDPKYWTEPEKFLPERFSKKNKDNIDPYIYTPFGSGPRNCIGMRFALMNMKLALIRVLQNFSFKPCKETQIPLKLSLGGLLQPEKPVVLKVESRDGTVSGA
Glucocorticoid receptor (Homo sapiens), sequence (P04150 whole entry, looked up, the tested form may be a part): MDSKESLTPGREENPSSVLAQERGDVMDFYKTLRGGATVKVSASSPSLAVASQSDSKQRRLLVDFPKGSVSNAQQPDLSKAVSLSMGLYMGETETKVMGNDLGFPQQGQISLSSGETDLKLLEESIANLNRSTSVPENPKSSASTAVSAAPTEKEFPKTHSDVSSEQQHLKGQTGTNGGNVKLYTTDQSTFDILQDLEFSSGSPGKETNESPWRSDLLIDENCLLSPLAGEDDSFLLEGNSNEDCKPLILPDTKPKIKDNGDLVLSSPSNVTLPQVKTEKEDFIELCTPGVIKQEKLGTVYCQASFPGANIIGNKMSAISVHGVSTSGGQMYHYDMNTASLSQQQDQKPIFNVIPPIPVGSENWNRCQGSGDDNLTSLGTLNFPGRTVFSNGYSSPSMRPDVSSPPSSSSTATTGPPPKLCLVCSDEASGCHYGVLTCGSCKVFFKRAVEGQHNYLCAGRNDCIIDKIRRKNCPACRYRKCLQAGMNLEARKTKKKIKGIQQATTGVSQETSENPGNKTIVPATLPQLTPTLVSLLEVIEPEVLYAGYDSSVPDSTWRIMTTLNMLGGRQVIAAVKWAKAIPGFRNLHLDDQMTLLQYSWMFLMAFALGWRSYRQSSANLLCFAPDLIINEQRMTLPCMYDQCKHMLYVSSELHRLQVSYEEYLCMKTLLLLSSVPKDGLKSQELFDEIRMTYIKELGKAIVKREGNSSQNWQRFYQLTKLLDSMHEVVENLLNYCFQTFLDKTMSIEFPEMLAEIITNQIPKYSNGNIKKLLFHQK
Cytochrome P450 2D6 (Homo sapiens), sequence (P10635 whole entry, looked up): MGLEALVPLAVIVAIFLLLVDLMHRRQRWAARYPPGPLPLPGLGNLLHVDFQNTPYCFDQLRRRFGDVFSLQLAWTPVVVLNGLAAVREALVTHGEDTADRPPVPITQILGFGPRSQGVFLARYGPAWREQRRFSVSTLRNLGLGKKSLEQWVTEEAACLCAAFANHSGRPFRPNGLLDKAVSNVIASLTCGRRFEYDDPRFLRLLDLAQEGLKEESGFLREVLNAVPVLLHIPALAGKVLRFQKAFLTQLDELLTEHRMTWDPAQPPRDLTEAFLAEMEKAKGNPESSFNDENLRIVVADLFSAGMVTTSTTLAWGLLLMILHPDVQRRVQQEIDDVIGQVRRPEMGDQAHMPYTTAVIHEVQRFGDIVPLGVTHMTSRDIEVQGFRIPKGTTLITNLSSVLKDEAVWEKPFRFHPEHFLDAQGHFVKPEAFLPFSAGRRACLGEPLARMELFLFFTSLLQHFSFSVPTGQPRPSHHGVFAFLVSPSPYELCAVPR
Ubiquitin carboxyl-terminal hydrolase 1 (Homo sapiens), sequence (O94782 whole entry, looked up): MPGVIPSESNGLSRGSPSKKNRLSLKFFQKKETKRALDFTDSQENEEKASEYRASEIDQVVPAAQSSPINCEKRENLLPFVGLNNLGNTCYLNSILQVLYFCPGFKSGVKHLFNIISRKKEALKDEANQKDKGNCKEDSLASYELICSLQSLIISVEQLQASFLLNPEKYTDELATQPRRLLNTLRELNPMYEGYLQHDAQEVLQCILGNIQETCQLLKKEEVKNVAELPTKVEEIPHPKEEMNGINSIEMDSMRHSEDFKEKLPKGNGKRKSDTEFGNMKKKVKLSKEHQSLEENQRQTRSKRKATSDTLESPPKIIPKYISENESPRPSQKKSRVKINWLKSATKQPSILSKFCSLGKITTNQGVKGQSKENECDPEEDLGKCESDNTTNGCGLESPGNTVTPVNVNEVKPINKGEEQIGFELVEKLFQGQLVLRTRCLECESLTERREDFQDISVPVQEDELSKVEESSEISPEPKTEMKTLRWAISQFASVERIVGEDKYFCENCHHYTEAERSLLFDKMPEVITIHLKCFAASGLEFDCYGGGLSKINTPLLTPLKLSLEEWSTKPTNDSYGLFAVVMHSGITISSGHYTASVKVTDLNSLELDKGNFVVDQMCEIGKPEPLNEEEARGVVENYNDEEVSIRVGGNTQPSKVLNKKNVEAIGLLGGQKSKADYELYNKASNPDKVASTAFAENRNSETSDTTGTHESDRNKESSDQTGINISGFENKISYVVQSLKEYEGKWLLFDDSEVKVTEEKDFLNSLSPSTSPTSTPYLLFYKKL
Cytochrome P450 2C19 (Homo sapiens), sequence (P33261 whole entry, looked up): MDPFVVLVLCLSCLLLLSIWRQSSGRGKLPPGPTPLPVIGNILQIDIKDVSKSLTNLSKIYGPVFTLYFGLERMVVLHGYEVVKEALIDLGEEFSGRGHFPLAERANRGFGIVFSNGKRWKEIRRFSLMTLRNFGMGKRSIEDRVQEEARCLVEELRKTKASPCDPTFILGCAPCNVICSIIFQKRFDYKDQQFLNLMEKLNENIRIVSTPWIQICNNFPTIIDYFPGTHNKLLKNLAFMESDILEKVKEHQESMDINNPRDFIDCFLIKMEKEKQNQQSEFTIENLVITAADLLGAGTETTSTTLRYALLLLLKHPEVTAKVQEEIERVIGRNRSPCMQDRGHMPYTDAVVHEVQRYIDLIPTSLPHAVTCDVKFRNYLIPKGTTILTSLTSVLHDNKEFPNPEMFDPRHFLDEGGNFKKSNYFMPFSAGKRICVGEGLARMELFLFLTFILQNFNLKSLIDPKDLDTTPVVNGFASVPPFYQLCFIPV

FC(F)(F)c1cc(CN2CC[C@@]3(CCCNC3)C2)cc(C(F)(F)F)c1
inactive: Potency [1] > 11.4 µM | activity change, negative = inhibition [2] 7.88% | Potency [3] | activity, negative = inhibition [4] 4.03% | Potency [5] > 46 µM | Potency [6] | Potency [7] | Potency [8] | Potency [9] | Potency [10] | Potency [11] | activity change, negative = inhibition [12] 1.16%
8.55%: max response [12, 20]
10.6%: max response [12, 21]

COc1ccc(C(=O)N2CCC3(CCCN(C(=O)Nc4cccc(C#N)c4)C3)CC2)cc1
7.45%: max response [12, 21]
inactive: Potency [1] > 11.4 µM | activity change, negative = inhibition [2] -23.2% | activity change, negative = inhibition [13] -8.43% | activity, negative = inhibition [4] 8.74% | Potency [5] > 46 µM | Potency [6] | Potency [9] | activity change, negative = inhibition [12] 3.86%
active: Potency [3] 15.8 µM | Potency [14] 6.31 µM
0.951%: max response [12, 20]

O=C(c1cccc(F)c1)N1CCC2(CC1)CCN(C(c1ccccc1)c1ccccc1)CC2
inactive: Potency [1] > 11.4 µM | activity change, negative = inhibition [2] 2.86% | activity, negative = inhibition [4] -6.67% | Potency [5] > 46 µM | Potency [6] | Potency [7] | Potency [14] | activity change, negative = inhibition [12] 4.65%
12.8%: max response [12, 20]
19.8%: max response [12, 21]
active: Potency [3] 10 µM | Potency [9] 5.01 µM | Potency [10] 3.16 µM

COc1ccccc1-c1nccc(NCc2cccc(C)c2)n1
-19.8%: max response [12, 20]
active: Potency [3] 0.631 µM | Potency [14] 6.31 µM | Potency [10] 1.58 µM | Potency [17] 22.4 µM
inactive: Potency [1] > 11.4 µM | activity change, negative = inhibition [2] -2.08% | activity change, negative = inhibition [13] -5.48% | Potency [5] > 46 µM | Potency [6] | Potency [9] | Potency [15] | outcome [16] | activity change, negative = inhibition [12] -4.4%
-23.8%: max response [12, 21]

CC(C)CN1CC[C@@]2(CCCN(C(=O)c3cc(C(F)(F)F)cc(C(F)(F)F)c3)C2)C1
13.4%: max response [12, 20]
17.5%: max response [12, 21]
active: Potency [3] 25.1 µM
inactive: Potency [1] > 11.4 µM | activity change, negative = inhibition [2] -5.91% | activity, negative = inhibition [4] 11.2% | Potency [5] > 46 µM | Potency [6] | Potency [7] | Potency [9] | activity change, negative = inhibition [12] 1.55%

c1ccc2c(Nc3ccncc3)nc(-c3ccc4c(c3)OCO4)nc2c1
inactive: activity change, negative = inhibition [2] 4.72% | activity, negative = inhibition [4] -10.5% | Potency [18] > 46 µM | Potency [5] > 46 µM | Potency [6] | Potency [9] | Potency [15] | activation [19] -1.29% | outcome [16] | activity change, negative = inhibition [12] -19.5%
-11.9%: max response [12, 21]
active: Potency [1] 2.47 µM | Potency [3] 1.26 µM | Potency [11] 3.98 µM | Potency [17] 39.8 µM
5.68%: max response [12, 20]

— PubChem BioAssay (NCATS)
